Among the data in PubChem BioAssay (NCI) are growth values, retold here.

Each structure is given as a SMILES string. The panel holds about 83,000 compounds, 20% with a hit somewhere; the sample as a whole holds those more often.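 Note: values are percent growth. 100 is the growth of untreated cells, values between 100 and 0 indicate rising inhibition; between -100 and 0 indicates cell death.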 A number with no mark means an inactive call. Calls of active or inactive are those of the source. Rule for the calls: active = growth percent below 10; inactive = the rest.

Test systems include SK-MEL-2 melanoma; EKVX NSCLC; SN12C renal; UO-31 renal; TK-10 renal; ACHN renal; CAKI-1 renal; A498 renal; CCRF-CEM leukemia; MOLT-4 leukemia; RPMI-8226 leukemia; OVCAR-8 ovarian; OVCAR-5 ovarian; OVCAR-4 ovarian; SK-OV-3 ovarian; IGROV1 ovarian; OVCAR-3 ovarian; HS 578T breast; NCI/ADR-RES ovarian; SR leukemia.
Common to all, as to test: NCI-60 one-dose screen, 48 h (100 = growth as untreated, 0 = no growth, -100 = all killed)
Common to all, as to details: 10 µM unless noted

For the compound `COc1ccc(-n2nnc(C(=O)NCCc3c[nH]c4ccc(F)cc34)c2C)cc1`, the growth was 91.6% in the test with SK-MEL-2 melanoma; 102% in the test on EKVX NSCLC; 103% with SN12C renal; 83.5% in the test with UO-31 renal; 96.2% with TK-10 renal; 102% in the test on ACHN renal. Further, the growth in the test on CAKI-1 renal was 91.7%; with A498 renal it was 100%; in the test with CCRF-CEM leukemia, 87.9%; in the test with MOLT-4 leukemia, 87.9%; in the test on RPMI-8226 leukemia, 93.3%; with OVCAR-8 ovarian it was 98.6%. The growth with OVCAR-5 ovarian is 101%; in the test with OVCAR-4 ovarian it was 107%; with SK-OV-3 ovarian, 89.8%; in the test on IGROV1 ovarian it was 107%; with OVCAR-3 ovarian it was 103%; with HS 578T breast it was 96.5%. For the same compound, the growth with NCI/ADR-RES ovarian was 106%.

`CC(C)n1nc(C#Cc2cccc(O)c2)c2c(N)ncnc21`: the growth in the test on SK-MEL-2 melanoma was -76.9% (active); with EKVX NSCLC it was -27.1% (active); in the test on SN12C renal it was -44.3% (active); in the test with UO-31 renal, -63.4% (active); in the test with TK-10 renal it was -87.4% (active); in the test on ACHN renal it was -47.3% (active). Besides, the growth with CAKI-1 renal is -66.8% (active); in the test on A498 renal, -84.9% (active); with CCRF-CEM leukemia it was -21% (active); in the test on MOLT-4 leukemia, -36.1% (active); with RPMI-8226 leukemia, -46.9% (active); with OVCAR-8 ovarian it was -36.4% (active). The growth in the test with OVCAR-5 ovarian is -43% (active); in the test on SK-OV-3 ovarian, -62.6% (active); in the test with IGROV1 ovarian, -68.8% (active); in the test with OVCAR-3 ovarian, -19.6% (active); with NCI/ADR-RES ovarian it was -29.2% (active).

On to `O=S(=O)(Nc1ccsc1-c1nc(-c2ccccc2)no1)c1cc(Cl)cc(Cl)c1`, for which the growth with SK-MEL-2 melanoma is 105%; with EKVX NSCLC it was 95.6%; in the test with SN12C renal, 91.3%; in the test with UO-31 renal, 83.2%; in the test with TK-10 renal, 102%; in the test with ACHN renal, 98.2%. For the same compound, the growth with CAKI-1 renal was 86.9%; with A498 renal, 91.1%; with CCRF-CEM leukemia, 101%; in the test with MOLT-4 leukemia it was 104%; in the test with RPMI-8226 leukemia it was 82.6%; with OVCAR-8 ovarian, 92.4%. The growth in the test on OVCAR-5 ovarian was 86.5%; in the test with OVCAR-4 ovarian, 93.8%; with SK-OV-3 ovarian, 83.3%; in the test on IGROV1 ovarian it was 100%; in the test with OVCAR-3 ovarian, 96.7%; with HS 578T breast, 94.1%. In the test with NCI/ADR-RES ovarian, the growth is 94%.

For `CN(C)CCN1C(=O)c2cccc3c(-c4ccc(-c5nc6c7ccccc7c7ccccc7c6[nH]5)cc4)ccc(c23)C1=O`, the growth in the test with SK-MEL-2 melanoma was 105%; in the test with EKVX NSCLC, 93.9%; in the test with SN12C renal it was 97.4%; in the test on UO-31 renal, 96.8%; with TK-10 renal, 105%; in the test with ACHN renal, 112%. In addition, the growth was 88% with CAKI-1 renal; 100% with A498 renal; 55.4% in the test on CCRF-CEM leukemia; 38.6% in the test with SR leukemia; 54.9% with RPMI-8226 leukemia; 52% with OVCAR-8 ovarian. Further, the growth in the test with OVCAR-5 ovarian is 123%; with OVCAR-4 ovarian, -2.99% (active); in the test with SK-OV-3 ovarian, 109%; in the test with IGROV1 ovarian it was 96.3%; in the test on OVCAR-3 ovarian, 117%; in the test on HS 578T breast it was 117%. Moreover, the growth in the test with NCI/ADR-RES ovarian was 88.1%.

Consider `Cc1ccc(/C(=N\N=C(N)N)c2ccccc2)cc1`, for which the growth in the test on SK-MEL-2 melanoma is 71.3%; with EKVX NSCLC, 34.3%; in the test with SN12C renal it was 26.9%; in the test on UO-31 renal it was 24.8%; with TK-10 renal, 42.2%; in the test with ACHN renal it was 20.4%. For the same compound, the growth in the test with CAKI-1 renal was 41.2%; in the test on A498 renal, 20.1%; in the test on CCRF-CEM leukemia, 14%; in the test with MOLT-4 leukemia it was 13.3%; in the test on RPMI-8226 leukemia it was -7.92% (active); in the test with OVCAR-8 ovarian, 22.4%. Further, the growth in the test on OVCAR-5 ovarian is 51.4%; in the test with OVCAR-4 ovarian, 15.8%; with SK-OV-3 ovarian it was 4.12% (active); in the test on IGROV1 ovarian, -0.836% (active); in the test with OVCAR-3 ovarian, -38.5% (active); in the test with HS 578T breast, 31.5%. Moreover, the growth in the test with NCI/ADR-RES ovarian was 15.5%.

On to `N#Cc1c(NC(=O)c2cccc(C(F)(F)F)c2)sc2c1CCC(=O)C2`, for which the growth in the test with SK-MEL-2 melanoma was -0.134% (active); in the test on EKVX NSCLC it was 14.7%; with SN12C renal it was 4.55% (active); with UO-31 renal, -100% (active); in the test with TK-10 renal it was -5.21% (active); with ACHN renal, -93.8% (active). Also, the growth is -85.3% (active) with CAKI-1 renal; 94.6% in the test on A498 renal; 6.89% (active) in the test with CCRF-CEM leukemia; 3.86% (active) in the test on MOLT-4 leukemia; -9.7% (active) with RPMI-8226 leukemia; 10.4% with OVCAR-8 ovarian. For the same compound, the growth in the test with OVCAR-5 ovarian was 12.9%; in the test with OVCAR-4 ovarian, -80.7% (active); in the test with SK-OV-3 ovarian, 3.53% (active); in the test with IGROV1 ovarian, -50.7% (active); with OVCAR-3 ovarian it was -46.8% (active); in the test with HS 578T breast it was 1.32% (active). For the same compound, the growth in the test on NCI/ADR-RES ovarian is 7.01% (active).

`COc1ccc(Nc2ncc(Br)c(NCCCNC(=O)C3CCC3)n2)cc1`: the growth in the test with SK-MEL-2 melanoma was 42.1%; in the test with EKVX NSCLC, 37.2%; in the test with SN12C renal, 27.8%; in the test with UO-31 renal, -19.8% (active); with TK-10 renal it was 5.53% (active); with ACHN renal, 19.5%. The growth in the test with CAKI-1 renal is 0.899% (active); in the test on A498 renal, 26.1%; with CCRF-CEM leukemia, 17.2%; in the test with MOLT-4 leukemia, 12.1%; in the test on RPMI-8226 leukemia it was 40.1%; in the test on OVCAR-8 ovarian, 28.6%. In addition, the growth is 31.1% in the test on OVCAR-5 ovarian; -0.243% (active) with OVCAR-4 ovarian; 10.6% in the test with SK-OV-3 ovarian; 14.5% in the test with IGROV1 ovarian; 31.6% in the test on OVCAR-3 ovarian; -15.7% (active) with HS 578T breast. The growth with NCI/ADR-RES ovarian was 47.4%.

As to `CS(=O)(=O)c1ccc(-c2nc3cc(Cl)ccc3n2CC(=O)NO)cc1`, the growth is 88.2% in the test on SK-MEL-2 melanoma; 99.4% in the test on EKVX NSCLC; 95% with SN12C renal; 82.4% with UO-31 renal; 112% in the test on TK-10 renal; 93.7% in the test with ACHN renal. Also, the growth with CAKI-1 renal was 93.6%; in the test with A498 renal, 101%; with CCRF-CEM leukemia, 93.8%; in the test on MOLT-4 leukemia, 94.2%; with RPMI-8226 leukemia, 90.9%; with OVCAR-8 ovarian, 88.3%. In addition, the growth in the test with OVCAR-5 ovarian was 100%; in the test with OVCAR-4 ovarian, 87.6%; in the test on SK-OV-3 ovarian, 96.4%; in the test on IGROV1 ovarian, 88.4%; with OVCAR-3 ovarian, 96.1%; in the test on HS 578T breast it was 93.2%. Besides, in the test on NCI/ADR-RES ovarian, the growth was 108%.
